# Experimental data taken from PubChem BioAssay AID588689 (Southern Research Specialized Biocontainment Screening …, 2011).
# The campaign covered roughly 340,000 compounds. About 1,000 (0.29%) were called active. Rule as the data show it: inconclusive = inhibition above about 29% without an active follow-up result; inactive = below that. The list is a sample of the results. Measured potencies and affinities stand elsewhere.
# Target: Genome polyprotein (Dengue virus type 2 (strain 16681-PDK53)) (UniProt P29991)
# Test: flavivirus cap methylation enzyme inhibition – biochemical, confirmation dose response, primary screen (AID 588689)
# Conditions: Dengue-2 NS5 methyltransferase capping enzyme assay, at 25 µM, stronger effect = higher value
# [1] = measured here: pilot screen replicate inhibition
SMILES,inhibition,inhibition [1] [%]
CCOC(=O)c1ccccc1NC(=O)c1n[nH]c(=O)c2ccccc12,0% (inactive),–
COc1cccc(N2CCN(C(=O)c3c(C)nn(-c4ccccc4)c3C)CC2)c1,-1.48% (inactive),–
COc1ccc(C(=O)NC2CCCc3c2cnn3-c2ccc(C)c(C)c2)c(OC)c1OC (stereo not given),-2.67% (inactive),–
CC1=NN(c2ccccc2)C(=O)C1C(=S)SC1CC(=O)NC1=O (stereo not given),26.3% (inactive),–
O=C1CC(Sc2ncccc2C(=O)O)C(=O)N1 (stereo not given),6.1% (inactive),–
O=C(COC(=O)c1ccc(Br)o1)NC1CCCc2ccccc21 (stereo not given),-3.71% (inactive),–
CC(C)NS(=O)(=O)c1ccc(OCC(=O)NCc2ccco2)cc1,-2.21% (inactive),–
O=[N+]([O-])c1cnc2ccccc2c1,3.89% (inactive),–
Cc1ccc2nc(C)c(C(=O)N/N=C/c3ccccc3[N+](=O)[O-])cc2c1,-1.3% (inactive),–
Cc1nc2ccc([N+](=O)[O-])cc2nc1C,-4.51% (inactive),–
O=c1c2c([N+](=O)[O-])cc([N+](=O)[O-])cc2nc2ccccn12,0% (inactive),–
COc1cc(Cl)cc(NC(=O)CCN2CCN(C)CC2)c1,-1.61% (inactive),–
O=C(NCCc1cccnc1)C1CCC(=O)N(CCc2cccc(F)c2)C1 (stereo not given),-9.31% (inactive),–
Cc1ccccc1C(=O)Nc1c2c(nn1C(C)(C)C)CS(=O)(=O)C2,-5.2% (inactive),–
C=C1C(=O)O[C@H]2C[C@H]1[C@@H](OC(C)=O)C/C(C)=C/CC/C(C)=C\CC[C@]2(C)O,-22.5% (inactive),-2.46
CC(=O)C12CCCCC1CC1C3CC(C)C4(O)CC(=O)CCC4(C)C3CCC12C (stereo not given),-1.3% (inactive),–
O=C(c1ccccc1NS(=O)(=O)c1ccccc1[N+](=O)[O-])N1CCCC1,5.25% (inactive),–
O=C(c1ccccc1NS(=O)(=O)c1ccccc1[N+](=O)[O-])N1CCOCC1,-3.61% (inactive),–
O=C1NN(c2ccccc2)C(=O)/C1=C/c1ccc(Sc2cccc3ccccc23)o1,-6.2% (inactive),–
O=Cc1ccc(-c2cccc(C(=O)O)c2)o1,0.72% (inactive),–
O=C1NN(c2ccccc2)C(=O)/C1=C\c1ccc(-c2cc([N+](=O)[O-])ccc2O)o1,-10.2% (inactive),–
O=C1NN(c2ccccc2)C(=O)/C1=C/c1ccc(Sc2ccc(Cl)cc2)o1,29.5% (inactive),–
CCc1cc(=O)oc2c3c(cc(OCC(=O)NCCCC(=O)O)c12)OC(C)(C)CC3,-5.29% (inactive),–

SMILES,inhibition,inhibition [1] [%]
Cc1cc(C)n2nc(SCC(=O)N3CCCCC3C)nc2n1 (stereo not given),3.69% (inactive),–
CCC1(C2=CCCCC2)C(=O)NC(=O)N=C1N (stereo not given),1.17% (inactive),–
C[C@H](NC(=O)c1nc[nH]c1C(=O)NCCCCCN)C(=O)OCc1ccccc1,1.59% (inactive),–
O=C(COC(=O)c1ccc(-c2cnc3ccccc3n2)cc1)c1ccccc1,5.84% (inactive),–
COc1ccc(-n2nc3cc(N)c(Br)cc3n2)cc1,2.38% (inactive),–
Nc1cccc2nsnc12,12.4% (inactive),–
CCOC(=O)C1C(C(=O)Nc2cccc(C(F)(F)F)c2)C1C(=O)NC(C)C (stereo not given),-1.46% (inactive),–
O=C(Nc1c[nH]c(=O)[nH]c1=O)c1cccc([N+](=O)[O-])c1,-9.65% (inactive),–
COC(=O)c1sc(-c2ccccc2)cc1NC(=O)c1ccccc1,-1.45% (inactive),–
COC(=O)c1sc(-c2ccc(C(C)(C)C)cc2)cc1NC(=O)CSCC(=O)O,3.13% (inactive),–
COC(=O)c1sc(-c2ccc(Cl)cc2)cc1NC(=O)c1ccccc1C(=O)O,15.7% (inactive),–
COC(=O)c1sc(-c2ccc(Cl)cc2)cc1NC(=O)/C=C/C(=O)O,16.1% (inactive),–
OCC(CO)(CO)n1cnnn1,-8.59% (inactive),–
Cc1ccnc(N/C=C(/NC(=O)c2ccccc2)C(=O)N/N=C\c2ccc(Cl)cc2)n1,-3.09% (inactive),–
O=C(COC(=O)c1ccc2c(c1)S(=O)(=O)N=C1CCCCCN12)NCc1cccs1,-3.45% (inactive),–
CCOC(=O)C1CCCN(S(=O)(=O)c2cc(OCC(N)=O)c(C)cc2Cl)C1 (stereo not given),-5.68% (inactive),–
CC(C)c1ccc(S(=O)(=O)c2nnn3c2nc(N2CCCCC2)c2ccccc23)cc1,1.47% (inactive),–
CC(C)c1ccc(S(=O)(=O)c2nnn3c2nc(NCC2CCCO2)c2ccccc23)cc1 (stereo not given),0% (inactive),–
O=C(/C=C/c1ccco1)Nc1ccc2c(c1)OCCO2,-4.48% (inactive),–
COC(=O)c1c(-c2ccc(C)cc2)csc1NC(=O)C1CC=CCC1C(=O)O (stereo not given),0% (inactive),–
CCOC(=O)c1c(-c2ccc(C)cc2)csc1NC(=O)C1CC=CCC1C(=O)O (stereo not given),14.8% (inactive),–
CCOC(=O)c1c(-c2ccc(F)cc2)csc1NC(=O)C1CC=CCC1C(=O)O (stereo not given),9.56% (inactive),–
COC(=O)c1c(-c2ccccc2)csc1NC(=O)C1CC=CCC1C(=O)O (stereo not given),-4.1% (inactive),–

SMILES,inhibition,inhibition [1] [%]
O=C(NC(=S)Nc1ccccc1Br)C1CC1,7.22% (inactive),–
Cc1nc2cc(N3CCCCC3)c(NC(=O)c3cccnc3)cc2c(=O)n1Cc1ccccc1,-0.81% (inactive),–
Nn1c(SCC(=O)Nc2ccc(F)c(F)c2)nnc1C1CCCCC1,-4.85% (inactive),–
COC(=O)CSc1nnc(-c2ccc(S(=O)(=O)N3CCCC3)cc2)o1,-3.25% (inactive),–
Nc1nc2c(nc(SCc3ccccc3Br)n2[C@@H]2O[C@H](CO)[C@@H](O)[C@H]2O)c(=O)[nH]1,-5.87% (inactive),–
CCOc1ccc(NC(=S)N(CCc2c(C)[nH]c3ccc(C)cc23)Cc2ccncc2)cc1,-0.7% (inactive),–
O=C(CSc1nnc(-c2ccc(Cl)cc2)n1-c1ccccc1)N/N=C/c1ccccc1C(=O)O,-3.12% (inactive),–
COc1ccc([C@H]2N[C@]3(CCCN(Cc4ccc(Cl)cc4)C3=O)[C@H]3C(=O)N(Cc4ccccc4)C(=O)[C@@H]23)cc1,-3.98% (inactive),–
CCOC(=O)c1c(NCc2ccc3c(c2)OCO3)c2ccccc2[nH]c1=O,-4.02% (inactive),–
O=S(=O)(Nc1nccs1)c1cc(Cl)ccc1Cl,-13.7% (inactive),–
O=S(=O)(Nc1nc(-c2ccccc2)cs1)c1cc(Cl)ccc1Cl,28.3% (inactive),–
S=C(Nc1ccc(Nc2ccccc2)cc1)Nc1ccccn1,-0.82% (inactive),–
COc1ccc(-c2cc(=O)c3ccccc3n2C)cc1,-9.65% (inactive),–
COc1ccc(N2C(=O)C(Cl)=C(Nc3ccccc3OC)C2=O)cc1,1.45% (inactive),–
CCOc1ccc(N2C(=O)C(Cl)=C(Nc3ccccc3O)C2=O)cc1,31% (inactive),–
Cc1cccc(/C=N/n2c(C)cc(C)c(C#N)c2=O)c1,-3.26% (inactive),–
O=C(O)c1cccc(-n2cccc2C=C2C(=O)c3ccccc3C2=O)c1,12.5% (inactive),–
O=Cc1cccn1-c1ccc(O)cc1,-5.89% (inactive),–
O=C1C(=Cc2cccn2-c2ccccc2)C(=O)c2ccccc21,5.2% (inactive),–
O=C1NC(=S)N/C1=C/c1cccn1-c1ccc([N+](=O)[O-])cc1,0% (inactive),–
CCC(OC(=O)CNS(=O)(=O)c1ccccc1)C(=O)c1ccccc1 (stereo not given),5.35% (inactive),–
COc1ccc2c(c1OC)C(=O)N1C(C(=O)O)Cc3c([nH]c4ccccc34)C21 (stereo not given),-3.23% (inactive),–
CCOc1cc(NC(=S)NCCCN2CCOCC2)c(OCC)cc1NC(=O)c1cccc(C)c1,3.64% (inactive),–

SMILES,inhibition,inhibition [1] [%]
O=S(=O)(CCSc1ccc(C(F)(F)F)cn1)c1ccccc1,-9.27% (inactive),–
O=C(NCc1ccco1)c1ccc(CS(=O)Cc2cccc(Cl)c2)o1 (stereo not given),2.71% (inactive),–
NNc1nc(-c2ccccc2)c2cc(Cl)ccc2n1,4.62% (inactive),–
COCCN(CC(=O)Nc1cccc(C)c1C)C(=O)C1(c2ccc(Cl)cc2)CCC1,-0.37% (inactive),–
Cc1ccc(C2C3=C(CCCC3=O)Nc3[nH]c(=S)[nH]c(=O)c32)cc1 (stereo not given),-5.01% (inactive),-6.68
O=C1CCCC2=C1C(c1ccc(Br)cc1)c1c([nH]c(=S)[nH]c1=O)N2 (stereo not given),15.2% (inactive),–
O=c1cc(CCc2ccccc2)oc2cccc(O)c12,-3.62% (inactive),–
CC(C)(C)C(=O)CN1C(=O)NC2(CCc3ccccc32)C1=O (stereo not given),-0.65% (inactive),–
COc1cccc(-c2nc(CS(=O)(=O)CC(=O)N3CCc4ccccc4C3)c(C)o2)c1,6.54% (inactive),–
CNc1ccccc1C(=O)OC,2.17% (inactive),–
CC1(C)CC(=O)C(N=Nc2ccc(OC(F)F)cc2)=C(O)C1,10.8% (inactive),–
CC1(C)CC(=O)C(C(C#Cc2ccccc2)C2=C(O)CC(C)(C)CC2=O)=C(O)C1,-2.82% (inactive),–
CC1(C)CC(=O)C(C(C2=C(O)CC(C)(C)CC2=O)c2cccc(O)c2)C(=O)C1 (stereo not given),0.68% (inactive),-19.3
CC1(C)CC(=O)C(C(C2=C(O)CC(C)(C)CC2=O)c2ccco2)C(=O)C1 (stereo not given),-52.5% (inactive),–
CC1(C)CC(=O)C(Br)=C(O)C1,-10.3% (inactive),–
COc1cccc(C(C2=C(O)CC(C)(C)CC2=O)C2C(=O)CC(C)(C)CC2=O)c1 (stereo not given),-1.95% (inactive),–
CC1(C)CC(=O)C(C(c2ccco2)C2C(=O)CC(C)(C)CC2=O)C(=O)C1,37.4% (inactive),17.1
CC1(C)CC(=O)C(C(c2ccncc2)C2C(=O)CC(C)(C)CC2=O)C(=O)C1,5.41% (inactive),–
O=C(O)c1cnc(-c2ccccc2)nc1Sc1ccc(Cl)cc1Cl,4.03% (inactive),–
Cc1cccc(C2=NN(c3ccccc3)[C@@H](C(=O)N3CCOC3=O)[C@@H]2C)c1,-1.32% (inactive),4.88
CCOC(=O)c1cc(=O)nc(N)s1,-4.03% (inactive),–
